Measurements taken from PubChem BioAssay.
Activity calls are given as the source filed them. Unless noted, no rule for the calls is given here.

Legend:
[1] = system: Wnt5a (protein binding on small-molecule microarray); experiment: Wnt5a binders on small-molecule microarray, primary screen, biophysical, 635/667 nm fluorescence (AID 1142); details: 635 nm fluorescence, higher = more signal;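 also: fluorescence read at 667 nm with signal to noise per printed feature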
[2] = cell viability in Huh7 cells, primary screen, cytotoxicity control for HCV replication inhibitor project, CellTiter-Glo luminescence, basal, 48 h (AID 1143); details: Huh7 HCV replicon, higher = more signal, called active from +8 up or from −8 down;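 also: Huh7 hepatoma cells carrying a hepatitis C replication reporter with no stimulus; test concentration not given here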
[3] = P. aeruginosa biofilm formation inhibitors, primary screen, PAO1 strain, BacTiter-Glo luminescence, LB-PBS (AID 1144); details: 12 h, higher = more signal
[4] = CREB reporter modulators without forskolin, primary screen, cell-based, PC12, CRE-LacZ reporter, unstimulated (AID 1145); details: no forskolin, luminescence, 4.5 h, higher = more signal, called active from +8 up or from −8 down
[5] = CREB reporter modulators under forskolin, primary screen, cell-based, PC12, CRE-LacZ reporter, forskolin-stimulated (AID 1146); details: luminescence, 4.5 h, higher = more signal, called active from +8 up or from −8 down;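 also: PC12 cells with 6xCRE LacZ reporter stimulated by forskolin 10 µM; beta-galactosidase reporter signal reflecting CREB driven transcription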
[6] = biological target: Streptavidin (Streptomyces avidinii) (UniProt P22629); experiment: streptavidin binders on small-molecule microarray, primary screen, artefact control for SMM compound annotation, biophysical, 635/667 nm fluorescence (AID 1147); details: streptavidin binding, higher = more signal;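 also: signal reflects streptavidin binding to arrayed compounds as a control protein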
[7] = small-molecule binders of probe aInhba, primary screen, biochemical, small-molecule microarray, 635/667 nm fluorescence (AID 1148); details: higher = more signal;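 also: score merges 667nm spot fluorescence with signal-to-noise for antibody binding to printed compounds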
Torsin-1A (Homo sapiens) [8] = biological target: Torsin-1A (Homo sapiens) (UniProt O14656); experiment: torsin A binders from cell lysate, primary screen, small-molecule microarray, wild-type, 635/667 nm (AID 1149); details: COS7 hTOR1A-WT lysate, 635 nm fluorescence, higher = more signal
Torsin-1A (Homo sapiens) [9] = biological target: Torsin-1A (Homo sapiens) (UniProt O14656); experiment: small-molecule binders of mutant TOR1A in lysate, primary screen, cell lysate, small-molecule microarray, COS7 lysate, 635/667 nm fluorescence (AID 1150); details: COS7 hTOR1A mutant lysate, 635 nm fluorescence, higher = more signal;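 also: score pools 667 nm emission and signal to noise measuring lysate protein binding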
[10] = system: Sonic hedgehog protein (Shh); experiment: small-molecule binders of Shh protein, primary screen, biochemical, small-molecule microarray, 635/667 nm fluorescence (AID 1151); details: small-molecule microarray binding, 635 nm fluorescence; higher = more signal;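 also: Shh protein binding to compounds spotted on small-molecule microarray slides; score combines spot fluorescence intensity with signal-to-noise across triplicate slides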
[11] = E. coli DRC41 culture turbidity changes, primary screen, E. coli filamentation inducer project, strain DRC41, OD650, 48 h (AID 1152);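 also: E. coli MC1000 strain DRC41 lacking acrAB efflux pump and sulA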; details: E. coli DRC41 (acrAB sulA), higher = more signal, called active from +8 up or from −8 down
[12] = small-molecule binders of probe aLefty1, primary screen, biochemical, small-molecule microarray, 635/667 nm fluorescence (AID 1153); details: higher = more signal;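 also: score merges spot fluorescence with signal-to-noise ratio from the scanned slide images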
[13] = PSAC antagonists in infected red cells, primary screen, cell-based, P. falciparum Indochina, OD700, 1 h (AID 1154); details: P. falciparum Indochina infected RBC osmotic lysis, higher = more signal, called active from +8 up or from −8 down
[14] = PSAC antagonists in infected red cells, primary screen, cell-based, P. falciparum Indochina, OD700, 2 h (AID 1155);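 also: lysis reports solute entry through the parasite surface anion channel PSAC; channel blockers reduce lysis of infected cells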; details: P. falciparum Indochina infected erythrocytes, osmotic lysis OD700; higher = more signal, called active from +8 up or from −8 down
[15] = osmotic lysis modulators in infected erythrocytes, primary screen, PSAC antagonist project, cell-based, P. falciparum Indochina, OD700, 3 h (AID 1156); details: higher = more signal, called active from +8 up or from −8 down
[16] = PSAC antagonists in infected red cells, primary screen, cell-based, P. falciparum Indochina, OD700, 18 h (AID 1157); details: P. falciparum Indochina infected erythrocytes, osmotic lysis OD700, 18 h; higher = more signal, called active from +8 up or from −8 down
[17] = modulators of S6 phosphorylation in cells, primary screen, cell-based, A549, cytoblot, luminescence, serum-stimulated (AID 1158); details: A549 phospho-S6 cytoblot, 5 h, higher = more signal;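 also: serum-stimulated A549 lung adenocarcinoma cells; signal is phosphorylated S6 detected by cytoblot immunostaining with HRP secondary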
[18] = biological target: NADPH oxidase 2 (Homo sapiens) (UniProt P04839); experiment: NOX2-dependent H2O2 signal modulators, primary screen, NOX inhibitor project, cell-based, HEK293-NOX2, PMA-stimulated, Amplex Red fluorescence (AID 1159); details: 45 min, higher = more signal, called active from +8 up or from −8 down; also: test concentration not given here
[19] = biological target: NADPH oxidase 4 (Homo sapiens) (UniProt Q9NPH5); experiment: NOX4-dependent H2O2 signal modulators, primary screen, NOX inhibitor project, cell-based, HEK293-NOX4, tetracycline-induced, Amplex Red fluorescence (AID 1160); details: 45 min, higher = more signal, called active from +8 up or from −8 down
[20] = biological target: NADPH oxidase 5 (Homo sapiens) (UniProt Q96PH1); experiment: NOX5-dependent H2O2 signal modulators, primary screen, NOX inhibitor project, cell-based, HEK293-NOX5, Amplex Red fluorescence (AID 1161); details: HEK293-NOX5, ionomycin, 45 min, higher = more signal
Sequence of NADPH oxidase 5 (Homo sapiens) (Q96PH1 whole entry, looked up): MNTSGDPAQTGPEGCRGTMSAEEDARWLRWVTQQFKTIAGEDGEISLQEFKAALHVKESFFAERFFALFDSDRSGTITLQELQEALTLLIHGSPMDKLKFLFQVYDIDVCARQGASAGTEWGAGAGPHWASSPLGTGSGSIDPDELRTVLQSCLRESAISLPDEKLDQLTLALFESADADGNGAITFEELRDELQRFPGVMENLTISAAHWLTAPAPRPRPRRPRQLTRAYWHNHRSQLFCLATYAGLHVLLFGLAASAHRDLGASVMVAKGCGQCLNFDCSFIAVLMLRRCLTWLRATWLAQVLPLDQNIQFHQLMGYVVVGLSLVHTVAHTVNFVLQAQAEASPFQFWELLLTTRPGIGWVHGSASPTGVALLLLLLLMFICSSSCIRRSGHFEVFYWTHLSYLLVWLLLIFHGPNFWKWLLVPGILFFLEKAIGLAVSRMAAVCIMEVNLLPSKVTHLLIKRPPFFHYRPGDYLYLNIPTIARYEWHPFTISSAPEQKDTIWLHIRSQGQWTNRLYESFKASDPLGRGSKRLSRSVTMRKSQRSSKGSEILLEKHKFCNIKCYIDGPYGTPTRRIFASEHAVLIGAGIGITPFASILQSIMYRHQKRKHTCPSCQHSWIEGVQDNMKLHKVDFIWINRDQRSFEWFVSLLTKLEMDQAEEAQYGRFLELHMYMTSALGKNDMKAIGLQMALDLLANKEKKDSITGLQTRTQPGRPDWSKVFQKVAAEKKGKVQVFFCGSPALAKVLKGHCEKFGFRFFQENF

Sequence of NADPH oxidase 2 (Homo sapiens) (P04839 whole entry, looked up): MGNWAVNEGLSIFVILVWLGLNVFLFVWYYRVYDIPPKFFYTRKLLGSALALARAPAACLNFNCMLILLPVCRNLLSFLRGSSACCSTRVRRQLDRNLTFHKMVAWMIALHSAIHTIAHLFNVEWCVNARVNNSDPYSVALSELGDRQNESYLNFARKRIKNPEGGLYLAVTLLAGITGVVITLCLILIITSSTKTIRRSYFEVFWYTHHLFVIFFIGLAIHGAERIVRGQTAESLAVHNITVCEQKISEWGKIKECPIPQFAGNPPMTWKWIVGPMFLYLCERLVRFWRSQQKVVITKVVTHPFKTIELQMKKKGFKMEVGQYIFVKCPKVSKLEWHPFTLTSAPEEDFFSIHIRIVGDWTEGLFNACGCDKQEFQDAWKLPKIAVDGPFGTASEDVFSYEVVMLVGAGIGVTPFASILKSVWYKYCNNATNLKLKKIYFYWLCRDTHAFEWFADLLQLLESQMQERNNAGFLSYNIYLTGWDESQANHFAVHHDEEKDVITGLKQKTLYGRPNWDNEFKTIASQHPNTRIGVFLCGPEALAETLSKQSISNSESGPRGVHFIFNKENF
Sequence of Torsin-1A (Homo sapiens) (O14656 whole entry, looked up): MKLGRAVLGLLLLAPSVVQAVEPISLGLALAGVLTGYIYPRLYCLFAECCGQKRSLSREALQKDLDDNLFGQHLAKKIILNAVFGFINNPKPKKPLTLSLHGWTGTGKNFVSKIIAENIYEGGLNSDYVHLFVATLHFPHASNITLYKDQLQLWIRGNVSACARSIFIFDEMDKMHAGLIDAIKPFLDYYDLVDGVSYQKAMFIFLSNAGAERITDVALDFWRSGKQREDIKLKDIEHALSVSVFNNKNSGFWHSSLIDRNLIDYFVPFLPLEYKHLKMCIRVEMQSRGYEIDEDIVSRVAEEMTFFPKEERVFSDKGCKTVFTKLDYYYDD
Sequence of NADPH oxidase 4 (Homo sapiens) (Q9NPH5 whole entry, looked up): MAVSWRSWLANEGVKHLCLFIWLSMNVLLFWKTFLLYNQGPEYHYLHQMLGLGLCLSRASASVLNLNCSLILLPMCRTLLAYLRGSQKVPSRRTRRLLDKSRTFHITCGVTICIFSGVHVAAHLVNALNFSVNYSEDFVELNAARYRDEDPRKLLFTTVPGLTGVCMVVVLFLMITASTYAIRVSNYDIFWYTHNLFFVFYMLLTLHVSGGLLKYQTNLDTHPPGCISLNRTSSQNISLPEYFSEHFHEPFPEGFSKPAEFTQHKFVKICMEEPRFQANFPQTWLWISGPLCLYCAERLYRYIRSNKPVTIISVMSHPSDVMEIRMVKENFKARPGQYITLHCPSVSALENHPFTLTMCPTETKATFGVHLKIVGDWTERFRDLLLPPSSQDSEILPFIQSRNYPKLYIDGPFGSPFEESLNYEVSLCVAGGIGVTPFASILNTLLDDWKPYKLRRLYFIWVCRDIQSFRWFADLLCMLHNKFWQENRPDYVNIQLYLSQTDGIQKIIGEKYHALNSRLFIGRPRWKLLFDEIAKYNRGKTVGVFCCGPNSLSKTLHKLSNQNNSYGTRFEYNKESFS
Sequence of Streptavidin (Streptomyces avidinii) (P22629 whole entry, looked up): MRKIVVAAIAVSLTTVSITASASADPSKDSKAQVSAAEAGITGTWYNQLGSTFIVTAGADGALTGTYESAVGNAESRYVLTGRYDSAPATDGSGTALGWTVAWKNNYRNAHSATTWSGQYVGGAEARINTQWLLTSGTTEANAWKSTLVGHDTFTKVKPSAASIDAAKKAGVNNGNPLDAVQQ

| Structure (SMILES) | composite z-score [1] | z-score [2] | z-score [3] | z-score [4] | z-score [5] | composite z-score [6] | composite z-score [7] | composite z-score (Torsin-1A (Homo sapiens) [8]) | composite z-score (Torsin-1A (Homo sapiens) [9]) | composite z-score [10] | z-score [11] | composite z-score [12] | z-score [13] | z-score [14] | z-score [15] | z-score [16] | z-score [17] | z-score [18] | z-score [19] | z-score [20] |
| --- | --- | --- | --- | --- | --- | --- | --- | --- | --- | --- | --- | --- | --- | --- | --- | --- | --- | --- | --- | --- |
| COc1ccc(C#Cc2ccc3c(c2)[C@]2(C(=O)N3)[C@H](c3ccccc3OCCO)N3[C@H](c4ccccc4)[C@H](c4ccccc4)OC(=O)[C@H]3[C@@H]2C(=O)O)cc1 | 0.535 | -4.91 (inactive) | -1.66 (inactive) | -1.16 (inactive) | 4.03 (inactive) | 1.45 | 0.909 | 0.498 | 0.659 | 2.06 | -0.181 (inactive) | 1.27 | 0.123 (inactive) | 0.267 (inactive) | -5.14 (inactive) | -0.867 (inactive) | 0.25 | 0.441 (inactive) | -1.36 (inactive) | -0.669 |
| NCCCCCNC(=O)[C@@H]1C[C@@H]2C(=O)NCC(=O)N2[C@@H]1c1ccc(O)cc1 | 0.892 | 0.104 (inactive) | -0.735 (inactive) | 0.557 (inactive) | 0.467 (inactive) | 1.2 | -0.0963 | 1.06 | 0.682 | 2.06 | -0.142 (inactive) | -0.0984 | 0.539 (inactive) | 0.115 (inactive) | -0.563 (inactive) | -0.0673 (inactive) | -0.47 | -0.354 (inactive) | -0.0757 (inactive) | 0.564 |
| CC(=O)NCCCC[C@@H]1NC(=O)[C@@H]2C[C@H](C(=O)NCCCCCCNC(=O)CS)[C@H](c3cccc(OCCO)c3)N2C1=O | 0.611 | 0.206 (inactive) | -1.05 (inactive) | 0.135 (inactive) | -0.67 (inactive) | -0.088 | -0.179 | 0.442 | 0.669 | 1.63 | -0.493 (inactive) | -0.0334 | 3.47 (inactive) | 0.642 (inactive) | 0.0299 (inactive) | 0.351 (inactive) | 0.468 | 1.55 (inactive) | 0.157 (inactive) | 0.303 |
| O=C(NCc1ccc(F)cc1)[C@H]1C[C@H]2C(=O)N[C@@H](Cc3ccccc3)C(=O)N2[C@H]1c1ccc(O)cc1 | -0.0011 | -0.411 (inactive) | 0.506 (inactive) | -0.801 (inactive) | -0.887 (inactive) | -0.507 | -0.206 | 1.08 | 1.37 | 1.1 | 0.132 (inactive) | -0.0601 | 2.64 (inactive) | 0.591 (inactive) | -1.55 (inactive) | 0.498 (inactive) | -0.0688 | 0.171 (inactive) | 0.301 (inactive) | 0.965 |
| O=C1OCCC/C=C\[C@H]2OC34C=CCN(CCN5CCOCC5)C(=O)[C@H]3N(CCCO)C(=O)[C@@H]4C12 (stereo not given in full) | -0.196 | 0.732 (inactive) | 1.46 (inactive) | -0.484 (inactive) | -0.947 (inactive) | -0.388 | -0.292 | -0.222 | 1.01 | -0.165 | -0.478 (inactive) | -0.284 | 2.38 (inactive) | 0.351 (inactive) | -0.893 (inactive) | -0.352 (inactive) | -0.181 | 1.18 (inactive) | 0.481 (inactive) | 2.27 |
| Cc1ccc(S[C@]2(C(=O)NCC(F)(F)F)CC(=O)N(C(C)C)[C@@H]2c2ccc(CO)cc2I)cc1 | 0.0446 | -1.53 (inactive) | 0.111 (inactive) | 0.118 (inactive) | 0.725 (inactive) | -0.563 | -0.128 | -0.846 | -0.474 | -0.594 | 0.302 (inactive) | 0.108 | 4.6 (inactive) | 0.383 (inactive) | 0.24 (inactive) | 0.548 (inactive) | 0.303 | 1.81 (inactive) | -2.38 (inactive) | 1.5 |
| C=C(COC)/C(=C/C[C@@H](OC(C)=O)c1ccc(OCCO)cc1)c1cc(C(=O)OC)ccc1OC | 0.969 | -0.21 (inactive) | -0.201 (inactive) | 1.82 (inactive) | 1.96 (inactive) | -0.0154 | 0.0154 | 0.518 | 0.672 | 1.57 | 0.0977 (inactive) | 0.139 | 11.2 (active) | 1.87 (inactive) | 0.681 (inactive) | 0.601 (inactive) | -0.0505 | -0.0514 (inactive) | -0.355 (inactive) | -1.57 |
| CCCCC=C[C@@H](NC(=O)Oc1cccc(C(F)(F)F)c1)c1ccccc1 | 1.61 | -3.46 (inactive) | -0.721 (inactive) | 0.201 (inactive) | 0.0897 (inactive) | 1.84 | 0.996 | 0.961 | 0.947 | -0.629 | -2.63 (inactive) | 1.29 | 2.41 (inactive) | 0.278 (inactive) | 0.247 (inactive) | -1.17 (inactive) | 1.31 | -3.82 (inactive) | -3.48 (inactive) | -2.98 |
| CCOC1=C2C(CN(S(=O)(=O)c3ccc(C)cc3)C2c2ccc(C)cc2)C2C(=O)N(c3ccccc3)C(=O)C2C1 (stereo not given) | -0.069 | -0.288 (inactive) | -0.382 (inactive) | -0.275 (inactive) | 0.804 (inactive) | 0.963 | 0.0906 | -0.196 | 0.115 | 0.364 | -0.0859 (inactive) | 0.0839 | 1.87 (inactive) | 1.24 (inactive) | 0.398 (inactive) | 0.855 (inactive) | -0.258 | 1.12 (inactive) | 0.103 (inactive) | -0.229 |
